Sampled rows, rich in hits. Any-hit rate of the full collection: about 11%.
HP1b binding inh = HTS for Inhibitors of HP1-beta Chromodomain Interactions with Methylated Histone Tails; AlphaScreen HP1-beta / biotin-H3K9me3 peptide binding; Potency, µM (series often up to 114 µM), inactives show top-dose activity change, negative = inhibition, hits mostly inhibitors; 0.56% of 390,000 active; AID 540317, 2011; note: nearly all actives have a fitted effect of over 70% in size
Target sequence (P83916 whole entry, looked up): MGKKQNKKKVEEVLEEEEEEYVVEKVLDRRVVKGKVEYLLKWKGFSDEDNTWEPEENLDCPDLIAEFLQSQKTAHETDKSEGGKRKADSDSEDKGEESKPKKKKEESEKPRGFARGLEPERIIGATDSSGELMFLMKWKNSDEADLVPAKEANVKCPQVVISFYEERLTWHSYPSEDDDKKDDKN
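HP1-beta protein (50 nM final) preincubated 30 min at room temperature with biotinylated H3(1-18)K9me3 peptide (50 nM) in PBS pH 7.4, 0.01% Tween-20, then compound added for 30 min. AlphaScreen streptavidin donor/nickel chelate acceptor beads (10 ug/mL final), 30 min dark, luminescence read.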
G9a block = qHTS Assay for Inhibitors of Histone Lysine Methyltransferase G9a | G9a H3K9 monomethylation, AlphaScreen, 2 h | Potency, µM (titrated, usually from 102 µM), inactives show at the highest dose activity, negative = inhibition, most hits filed as inhibitors | 8.8% of 350,000 active | AID 504332, 2011; note: % is set by controls: 0 for no effect and ±100 for the full control effect; nearly all actives have a fitted effect of over 75% in size
Target sequence (Q96KQ7 913-1193 limits assumed): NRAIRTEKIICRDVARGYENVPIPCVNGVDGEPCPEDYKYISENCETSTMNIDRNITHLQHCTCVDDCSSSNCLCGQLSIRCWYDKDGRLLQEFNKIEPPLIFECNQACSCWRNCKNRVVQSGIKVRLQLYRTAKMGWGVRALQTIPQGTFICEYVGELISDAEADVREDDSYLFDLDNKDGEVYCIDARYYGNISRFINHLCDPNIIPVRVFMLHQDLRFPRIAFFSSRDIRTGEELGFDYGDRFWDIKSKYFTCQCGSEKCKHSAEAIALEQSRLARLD
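Readings reflect AlphaScreen signal from monomethyl-H3K9 antibody detection. HMT at 20 nM; substrate b-H3K9 500 nM; cofactor SAM 20 uM; 2 h RT reaction; compounds tested as titrations in qHTS with 15 min preincubation.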
L3MBTL1 block = qHTS Assay for the Inhibitors of L3MBTL1; AlphaScreen L3MBTL1–H3K9me1 peptide binding; Potency, µM (doses to about 57.1 µM), inactives show at the highest dose activity, negative = inhibition, hits mostly inhibitors; 0.66% of 230,000 active; AID 485360, 2010; note: % is set by controls: 0 for no effect and ±100 for the full control effect; nearly all actives have a fitted effect of over 60% in size
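AlphaScreen assay: L3MBTL1 (50 nM final) was preincubated 30 min at room temperature with biotinylated H3(1-15)K9me1 peptide (75 nM final), then 30 min with library compounds; streptavidin donor and nickel chelate acceptor beads (10 ug/mL final) added, 30 min dark.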
BAZ2B block = qHTS Assay for Inhibitors of BAZ2B | Bromodomain adjacent to zinc finger domain protein 2B (Homo sapiens), Q9UIF8 | AlphaScreen BAZ2B-H3K14Ac peptide displacement | Potency, µM (highest dose often 114 µM), without a hit: at the highest dose activity change, negative = inhibition, most hits filed as inhibitors | 4.4% of 360,000 active | AID 504333, 2011; note: % is set by controls: 0 for no effect and ±100 for the full control effect; nearly all actives have a fitted effect of over 60% in size
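AlphaScreen luminescence quantifies BAZ2B engagement of H3K14Ac peptide; the protein and biotinylated peptide are both at 50 nM final, buffer PBS pH 7.4 with 0.01% Tween-20, all steps at room temperature.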
JMJD2A Tudor inh = qHTS Assay for Inhibitors of JMJD2A-Tudor Domain. Potency, µM (series often up to 114 µM), inactives show at the top dose activity change, negative = inhibition, most hits filed as inhibitors. AlphaScreen JMJD2A-Tudor / H3K4me3 peptide binding. Lysine-specific demethylase 4A (Homo sapiens), O75164. 4.4% of 390,000 active; note: % is set by controls: 0 for no effect and ±100 for the full control effect; nearly all actives have a fitted effect of over 50% in size
* marks the source's active call; other numbers are inactive results; ? = inconclusive; . = no result given; [ ] = dose if it differs, or a comment. Calls come from the whole dose curve; as a rule, active = well fitted inhibition curve with a large enough effect; inconclusive = small, poorly fitted or top-dose-only effect; inactive = no such curve, though single readings can be large or run the other way. Potency is the fitted concentration of half-maximal effect.

SMILES | HP1b binding inh | G9a block | L3MBTL1 block | BAZ2B block | JMJD2A Tudor inh
COc1ccc(OCC(=O)NC(=S)N2CCCc3ccccc32)cc1 | -26% | ? | . | 50µM* | 56µM*
CN(CCOc1ccccc1)CC(O)COc1ccccc1 (stereo unspecified) | 13% | ? | . | -5% | -8%
COc1ccc(C(=O)N(C)C2CCCN(Cc3ccccc3F)C2)cc1C (stereo unspecified) | 14% | . | 50% | 16% | -15%
COc1ccc(-c2nc3cnc(N4CCN(C)CC4)nc3n(Cc3cccc(OC)c3)c2=O)cc1 | . | 6%[0.501 µM] | . | . | .
Cc1ccc(CSC2=Nc3ccccc3C3=NC(CCC(=O)NCc4cccs4)C(=O)N23)c(C)c1 (stereo unspecified) | 24% | 2%[59 µM] | . | -2% | -12%
CCCCOc1ccc(C(=O)CCN2CCCCC2)cc1 | 84% | 10µM* | 3% | -23% | -8%
CCN(CCCNC(=O)c1[nH]c(C)c(C(C)=O)c1C)c1ccccc1 | -18% | 14µM* | -16% | 50µM* | ?
O=C(O)c1ccc(N/N=C/C2=C(N3CCOCC3)C(=C\c3ccccc3)/CC2)cc1 | ? | . | ? | 50µM* | ?
COC(=O)[C@H](CC(C)C)NC(=O)c1cc2c(cn1)[nH]c1ccccc12 | ? | 7.9µM* | . | -24% | ?
COCCCn1c(SCC(N)=O)nnc1-c1ccccc1 | 18% | 17%[59 µM] | 8% | 6% | -19%
CSCC[C@H](NC(=O)c1ccc(Cl)c(S(=O)(=O)N2CCCC2)c1)c1nc2ccccc2[nH]1 | 5% | 35µM* | -22% | ? | -26%
O=C(CCNC(=O)c1ccccc1Cl)Nc1ccncc1 | 36% | . | . | -4% | -11%
Clc1ccccc1-c1ccc(CN2CCN(c3ccccc3)CC2)o1 | 41% | ? | . | ? | ?
Oc1ccc(Cl)c2cccnc12 | 9% | 24%[59 µM] | . | . | 18µM*
O=C(NNc1cccc(Cl)c1)c1cccnc1Cl | 56% | 10µM* | 14% | -2% | 1%
O=C(Cc1ccccc1F)Nc1ccccc1N1CCCC1 | 10% | 68% | . | -13% | ?
CN1CCC(N(C)CC(O)c2ccccc2)CC1 (stereo unspecified) | -8% | 8.9µM* | -5% | 50µM* | 3.5µM*
O=C(NC1(O)C(=O)c2ccccc2C1=O)c1ccc(C(F)(F)F)cc1 | 23% | . | . | -17% | 5%
COc1ccc(N2CCN(Cc3cc(=O)c(OCC(=O)NC4CCCC4)co3)CC2)cc1 | 9% | 56µM* | -1% | 9% | -12%
COC(=O)c1c(NC(=O)CN2C(=O)c3ccccc3C2=O)sc(Cc2ccc3c(c2)OCO3)c1C | -8% | 50µM* | 0% | -6% | -2%
COc1ccc(OCC(=O)N(Cc2cccc(OC)c2)C2CCS(=O)(=O)C2)cc1 (stereo unspecified) | 5% | -2%[59 µM] | . | -11% | -21%
Cc1cc(C)cc(S(=O)(=O)c2cnc3ccccc3n2)c1 | ? | 29% | -14% | 20% | 11µM*
Cc1ccc2nc(CSc3nnc(NC(=O)c4ccc(C(C)(C)C)cc4)s3)cc(=O)n2c1 | 13%[57 µM] | 6%[59 µM] | . | 3% | -15%
Fc1ccc(Nc2c(-c3ccccn3)nc3ccc(Cl)cn23)cc1 | 33% | -2%[59 µM] | . | ? | ?
CCN1CCN(C(c2ccc(F)cc2)c2c(O)cc(C)n(CCOC)c2=O)CC1 (stereo unspecified) | 30%[57 µM] | ? | . | -2% | -11%
CCn1c(=O)c([N+](=O)[O-])c(N2CCN(Cc3ccc4c(c3)OCO4)CC2)c2ccccc21 | ? | 32µM* | -4% | ? | ?

From PubChem BioAssay
